Screening data as filed in PubChem BioAssay.
Compounds with a hit are over-represented: about 6.5% of the library has one in this group of screens.
VACV mCherry inh – inhibitors of vaccinia virus infection (mCherry reporter signal); Vaccinia virus mCherry reporter infection, fluorescence; AID 720579; hit rate 0.63% among 310,000; Potency, µM (series often up to 36.5 µM), inactives show top-dose activity change, negative = inhibition, hits mostly inhibitors; calls by dose curve; tested in A549 cells; note: potency is the fitted concentration of half-maximal effect; nearly all actives have a fitted effect of over 35% in size
Lassa entry inh – Lassa virus entry inhibition | hit rate 1.2% among 300,000 | Lassa virus pseudotype entry inhibition, cell reporter | AID 540256 | Potency, µM (titrated, usually from 37.9 µM), inactives show at the top dose activity change, negative = inhibition, actives largely listed as inhibitors; calls by dose curve; tested in HEK293 cells; note: potency is the fitted concentration of half-maximal effect; nearly all actives have a fitted effect of over 50% in size
Vaccinia Venus – inhibitors of vaccinia virus (Venus reporter); Vaccinia virus Venus reporter expression, fluorescence; Potency, µM (highest dose often 36.5 µM), inactives show top-dose activity change, negative = inhibition, most hits filed as inhibitors; hit rate 0.46% among 330,000; AID 720580; calls by dose curve; tested in A549 cells; note: potency is the fitted concentration of half-maximal effect; nearly all actives have a fitted effect of over 30% in size
HCMV inh – human cytomegalovirus inhibition; HFF cells, HCMV-luciferase reporter, 72 h; active compounds read low; activity change, negative = inhibition, % at 57.5 µM; hit rate 4.5% among 410,000; AID 1259415; in the data active = activity change below about -60%; inconclusive = no clear call, values can overlap the other calls; inactive = above about -39%
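Two-dose cell screen: HFF monolayers treated with compounds and infected with luciferase-expressing HCMV at 1 PFU/cell, 72 h at 37C, then lysed for luciferase measurement.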
MARV entry inh – Marburg virus entry inhibition. Potency, µM (highest dose often 37.8 µM), for inactives: top-dose activity change, negative = inhibition, usual class: inhibitors. hit rate 1.8% among 300,000. Marburg virus pseudotyped entry inhibition, cell reporter. AID 540276; calls by dose curve; tested in HEK293 cells; note: potency is the fitted concentration of half-maximal effect
FMDV antiviral – foot and mouth disease virus antiviral activity. FMDV antiviral cell-based qHTS. Potency, µM (highest dose often 57.9 µM), for inactives: top-dose activity change, negative = inhibition, hits mostly inhibitors. hit rate 1.2% among 410,000; calls by dose curve; tested in HEK293T cells; note: read-out not given here; potency is the fitted concentration of half-maximal effect; nearly all actives have a fitted effect of over 45% in size
The depositor's hits bear a star; i = inactive; ? = inconclusive; nt = not tested or not shown; + = active, no number; [ ] = remark or other dose. % is set by controls: 0 for no effect and ±100 for the full control effect.

SMILES	VACV mCherry inh	Lassa entry inh	Vaccinia Venus	HCMV inh	MARV entry inh	FMDV antiviral
COc1ccc(CCNCCC(c2ccccc2)c2ccccc2)cc1OC	i	nt	-12%	24	nt	?
COc1ccc(C/C(N)=N/OC(=O)c2ccc(Cl)cc2)cc1	i	?	-4%	?	-19%[46.1 µM]	7%
COc1ccc(C(=O)N2CCCC2(C)C(=O)NCC(C)C)cc1C(F)(F)F (stereo not given)	18%	nt	-1%	-3	nt	-25%
Cn1ncc2c(Nc3ccc(Cl)cc3)ncnc21	nt	nt	nt	+	nt	56%
CC(=O)Nc1ccc(S(=O)(=O)Nc2nccc(/C=C/c3ccc(Cl)cc3)n2)cc1	-17%	?	-12%	-73*	?	-21%
CCOc1ccc(NC(=O)Cc2cccc3ccccc23)c([N+](=O)[O-])c1	-18%	4%	-4%	-74*	2%[46.1 µM]	-15%
CC1=NN(c2ccccc2)C(=O)C1=Cc1ccccc1	-21%	nt	-16%	-12	nt	0%
NC(=S)N/N=C/c1ccccc1OCc1cccc(Cl)c1	1.8µM*	-27%	2µM*	nt	?	?
Cc1ccc(C)c(OCC(=O)N/N=C/c2c(C)nn(-c3ccccc3)c2Cl)c1C	i	?	-11%	-68*	11%	-17%
COc1ccccc1C(NC(C)=O)c1cc(Cl)c2cccnc2c1O (stereo not given)	?	?	?	-96*	3.2µM*	21%
c1ccc(-c2ccccc2OCCCCN2CCCCCC2)cc1	-17%	nt	-26%	-77*	nt	-14%
CCOC(=O)C1CCN(Cc2c(F)cccc2Cl)CC1	0%	?	-8%	42	-5%	8%
Cc1nc(N)c(CC(Br)CBr)c(Cl)n1 (stereo not given)	nt	nt	nt	-68*	nt	-25%
COC(=O)CC=C[C@@H](C)[C@@H](C=NOC[C@@H](O)[C@H]1O[C@@H]2OC(C)(C)O[C@H]2[C@@H]1O)OC	nt	?	nt	nt	22%[14.2 µM]	nt
COc1ccccc1NC(=O)COc1ccc(Br)cc1CO	nt	-15%	nt	27	-7%	-18%
CCC1CN(CC(=O)NC(C)c2c(C)nn(C)c2C)Cc2cc(OC)ccc2O1 (stereo not given)	-7%	nt	3%	nt	nt	3%
CCOC(=O)C1CCCN(CCC(=O)Nc2ccc(Br)c(C)c2)C1 (stereo not given)	nt	nt	nt	31	nt	-4%
CC(C)Oc1cc(F)ccc1-c1cc(C(=O)NCc2ccccn2)[nH]n1	0%	nt	-5%	-76*	nt	-23%
O=[N+]([O-])c1ccc(NN=C(Oc2ccccc2)c2ccc([N+](=O)[O-])cc2)cc1	-7%	nt	-16%	-70*	nt	-12%
COc1ccc(-n2c(=O)c3ccc(C(=O)NCc4ccc(C)cc4)cc3n(CC(=O)Nc3cccc(F)c3)c2=O)cc1	-18%	5%[46.1 µM]	-17%	4	?	51%
CC1Cc2ccccc2N1C(=O)NC1CC(=O)N(c2ccc3c(c2)OCCO3)C1 (stereo not given)	-20%	-7%[46.1 µM]	20%	-19	?	-13%
Cn1nnnc1Sc1c(Cl)cccc1[N+](=O)[O-]	-29%	3%	-29%	-91*	9%	1%
C=C1[C@@H](O)[C@@H]2O[C@]3(CC[C@H](/C=C/[C@@H](C)[C@@H]4CC(C)=CC5(O[C@H](C[C@@](C)(O)C(=O)OC)CC[C@H]5O)O4)O3)CC[C@H]2O[C@@H]1[C@@H](O)C[C@H](C)[C@H]1OC2(CCCCO2)CC[C@H]1C (stereo not given in full)	1.3µM*	nt	1.3µM*	nt	nt	10%
COc1ccc(/C=C/C(=O)NC(=S)NNC(=O)c2ccco2)cc1OC	nt	nt	nt	-19	nt	-14%
O=C1NC2(CCCCC2)N=C1c1ccc(Br)cc1	-11%	10%	-3%	2	3%	18%
SMILES	VACV mCherry inh	Lassa entry inh	Vaccinia Venus	HCMV inh	MARV entry inh	FMDV antiviral
Clc1ccc(-c2ccc(C=Nc3ccc(N4CCOCC4)cc3)o2)cc1	-11%	-5%	-4%	-62*	-17%	-7%
CCOC(=O)Cc1csc(NC(=O)c2ccc(C)c(S(=O)(=O)N3CCOCC3)c2)n1	nt	nt	nt	0	nt	32µM*
COc1ccccc1N=Nc1nc(-c2ccccc2)c(-c2ccccc2)[nH]1	i	?	15%	4	?	-3%
CCC[C@H]1[C@@H](NS(=O)(=O)c2ccc(OC)cc2)CC[C@@]23CCCN2C(=O)CCC[C@@H]13	nt	nt	nt	-25	nt	nt
O=C(Nc1ccc(S(=O)(=O)N2CCOCC2)cc1)c1ccc(S(=O)(=O)N2CCOCC2)cc1	-21%	28%[46.1 µM]	-7%	-39	4%[46.1 µM]	-18%
CCN(CC)C(=O)C1CCN(S(=O)(=O)c2ccc3oc4ccccc4c3c2)CC1	-24%	-27%	?	-70*	?	nt
O=S(=O)(CCc1ccncc1)C1Cc2cccc3cccc1c23 (stereo not given)	-18%	-16%[46.1 µM]	-15%	31	13%[46.1 µM]	-11%
CC(C)(C)Cc1c(-c2ccc(C#N)cc2)nc2c(Cl)cc(C(F)(F)F)cn12	9%	nt	-10%	-83*	nt	?
O=C(c1cnn(-c2nccc(-c3ccccc3F)n2)c1C1CC1)N1CCCCC1c1cccnc1 (stereo not given)	?	nt	-28%	nt	nt	-8%
CCOC(=O)CSC1=C(C#N)[C@H](c2ccc(OC)cc2)C2=C(CC(C)(C)CC2=O)N1	nt	nt	nt	nt	-13%	nt
COc1ccc(N2CCN(c3ncnc4scc(-c5ccccc5)c34)CC2)cc1	?	-10%[46.1 µM]	-3%	-36	?	?
C=CCn1c(Sc2ncc([N+](=O)[O-])s2)n[nH]c1=O	-14%	?	0%	-97*	?	?
C=CCOc1ccccc1CN1CCC(Oc2ccc(C(=O)N3CCCCC3)cc2)CC1	?	-17%	-17%	-12	3.2µM*	-7%
O=C(OCC(=O)N1CCCC1)c1cc([N+](=O)[O-])ccc1Cl	-11%	16%[46.1 µM]	17%	-19	9%[46.1 µM]	10µM*
Cn1cnnc1SCC(=O)c1ccc(OC(F)F)cc1	nt	1%	nt	-78*	21%	4%
Nc1nc2[nH]cc(CCc3ccc(C(=O)N[C@@H](CCC(=O)O)C(=O)O)cc3)c2c(=O)[nH]1	?	nt	-12%	nt	nt	nt
COc1cc(/C=N/NC(=O)c2ccncc2)ccc1OC(=O)c1cccc(Br)c1	-6%	26%[46.1 µM]	-10%	32	1%[46.1 µM]	-14%
O=C(NC1CCCc2c1cnn2-c1ccccc1F)c1ccncc1 (stereo not given)	?	nt	-29%	-84*	nt	?
O=C(Nc1ccc(S(=O)(=O)N2CCCCCC2)cc1)c1[nH]ncc1[N+](=O)[O-]	nt	nt	nt	-87*	nt	nt
O=C(CSc1ncnc2nc[nH]c12)N1CCN(c2ccc(Cl)cc2)CC1	nt	?	nt	-69*	?	?
CC(C)C(=O)N1CCCC1(C)C(=O)Nc1ccc(-n2cccc2)cc1 (stereo not given)	33%	nt	7%	-1	nt	-13%
Cc1nc(-c2ccc(NC(=O)/C=C\C(=O)O)cc2)cs1	-18%	-28%	-7%	-81*	-3%[46.1 µM]	-11%
COc1ccc2c(c1)CCC1C2CC[C@@]2(C)C1CC[C@@H]2NCCCCCCN1C(=O)CCC1=O (stereo not given in full)	nt	13µM*	nt	nt	?	nt
CC(NC(=O)CCCn1c(=O)c2cccn2c2cccnc21)c1ccccc1 (stereo not given)	-11%	-4%[46.1 µM]	-13%	-65*	nt	2%
Nc1ccc(C2(c3ccc(N)cc3)c3ccccc3-c3ccccc32)cc1	?	7%	?	-91*	?	?
